Results as given in ChEMBL document CHEMBL1961873, “Compounds: GSK PKIS; Assays: Nanosyn kinase panel” (2012).
Where “and” joins values, the source holds several entries; their conditions need not be identical. Equal entries are not always repeated.

target: Maternal embryonic leucine zipper kinase (Homo sapiens) (UniProt Q14680); details: at 0.1 µM
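Also: reported figure is the mean percent inhibition of MELK.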

Maternal embryonic leucine zipper kinase (Homo sapiens), sequence (Q14680 whole entry, looked up): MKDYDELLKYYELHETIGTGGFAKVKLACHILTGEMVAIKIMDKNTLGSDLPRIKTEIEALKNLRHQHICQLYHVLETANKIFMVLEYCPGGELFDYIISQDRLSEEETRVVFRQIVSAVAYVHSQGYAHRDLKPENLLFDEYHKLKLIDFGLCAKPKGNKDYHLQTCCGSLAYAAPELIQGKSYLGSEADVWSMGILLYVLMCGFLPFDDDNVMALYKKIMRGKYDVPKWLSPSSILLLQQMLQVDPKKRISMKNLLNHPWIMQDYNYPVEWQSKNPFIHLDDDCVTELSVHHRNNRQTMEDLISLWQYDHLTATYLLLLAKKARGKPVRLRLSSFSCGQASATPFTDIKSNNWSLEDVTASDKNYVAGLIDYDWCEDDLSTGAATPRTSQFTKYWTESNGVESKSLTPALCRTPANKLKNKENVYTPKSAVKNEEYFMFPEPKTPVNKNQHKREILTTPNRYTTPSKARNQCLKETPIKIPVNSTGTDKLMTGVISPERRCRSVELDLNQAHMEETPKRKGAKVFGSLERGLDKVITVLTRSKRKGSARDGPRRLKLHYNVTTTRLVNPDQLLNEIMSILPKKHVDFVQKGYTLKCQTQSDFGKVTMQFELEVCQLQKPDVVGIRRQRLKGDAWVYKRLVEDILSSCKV

| SMILES | inhibition |
| --- | --- |
| Cc1c2ccc(N(C)c3ccnc(Nc4cccc(S(N)(=O)=O)c4)n3)cc2nn1C | 3.62% |
| Cc1ccc(-c2cc3c(NC(=O)C4CC4)ncnc3o2)cc1 | 2.47% |
| CN(C)CCNC(=O)Nc1ccc(N(C)c2ccnc(Nc3ccc(CS(C)(=O)=O)cc3)n2)cc1 | 4.26% |
| CCS(=O)(=O)c1ccc(OC)c(Nc2ncc(-c3cccc(F)c3)o2)c1 | 7% |
| CC(C)c1ccc(-c2cc(-c3c[nH]nc3-c3ccccn3)ccn2)cc1 | 1.44% |
| c1ccc(-c2n[nH]cc2-c2ccnc(-c3ccc(OCCn4ccnc4)cc3)c2)nc1 | 2.12% |
| COc1ccc(Nc2ncc(-c3ccccc3)o2)cc1OC | 0.74% |
| Cc1cc(O)cc(C)c1/C=C/c1cncc(C(N)=O)c1 | 3.07% |
| CC1=C(C(=O)Nc2ccc3[nH]nc(C)c3c2)C(c2ccc(C(F)(F)F)cc2)CC(=O)N1 (stereo unspecified) | 3.65% |
| NS(=O)(=O)c1cccc(N/C=C2\C(=O)Nc3ccccc32)c1 | 5.46% |
| Fc1ccc(Nc2nccc(-c3c(-c4ccc(C(F)(F)F)cc4)nn4ncccc34)n2)cc1F | 1.38% |
| COc1cc2c(cc1Nc1nc(Nc3cccc(F)c3C(N)=O)c3cc[nH]c3n1)N(C(=O)CN1CCN(C(C)C)CC1)CC2 | 2.86% |
| O=C(O[C@H]1CN[C@H](C#Cc2cc3ncnc(Nc4ccc5c(ccn5Cc5cc(F)ccc5F)c4)c3s2)C1)N1CCOCC1 | 5.51% |
| CCN1CCC(C(=O)Nc2n[nH]c3nnc(-c4cccc(F)c4F)cc23)CC1 | -1.02% |
| N#Cc1cccc(Nc2ncc(-c3ccccc3)o2)c1 | -0.12% |
| CS(=O)(=O)CCNCc1ccoc1-c1ccc2ncnc(Nc3ccc(OCc4ccccc4)cc3)c2c1 | -0.71% |

| SMILES | inhibition |
| --- | --- |
| COc1cccc(-n2ncc3c(N/N=C/c4ccc(C(=O)NCCN(C)C)cc4)ncnc32)c1 | 2.38% |
| COc1cc(N2CCN(C(C)C)CC2)ccc1Nc1nc(Nc2cccc3ncccc23)c2cc[nH]c2n1 | -0.58% |
| NS(=O)(=O)c1ccc(N/N=C2\C(=O)Nc3ccc(C(=O)NCc4ccncc4)cc32)cc1 | 49.6% |
| CCn1c(-c2nonc2N)nc2cncc(C(=O)NCCNC)c21 | 15.2% |
| COC(=O)Nc1nc2cc(Oc3ccc(NC(=O)Nc4ccccc4)cc3)ccc2[nH]1 | 0.33% |
| COc1cc(Nc2ncc(-c3ccccc3)o2)cc(OC)c1 | 4.58% |
| COc1ccc(-c2nn3ncccc3c2-c2ccnc(Nc3ccc(F)c(F)c3)n2)cc1 | 3.07% |
| COc1c(C(N)=O)cc(-c2ccc(Cl)cc2)cc1-c1ccc(S(N)(=O)=O)cc1 | 6.28% |
| Nc1ncnc2occ(-c3ccc(NC(=O)Nc4cc(C(F)(F)F)ccc4F)cc3)c12 | -6.51% and -4.36% |
| CC1=C(C(=O)Nc2ccc3[nH]ncc3c2)C(c2ccc(F)cc2)N=C(c2ccc(C(F)(F)F)nc2)N1 (stereo unspecified) | 2.15% |
| CN1CCN(Cc2ccc(-c3cc4ncnc(Nc5ccc(OCc6cccc(F)c6)c(Cl)c5)c4s3)o2)CC1 | 4.83% and 3.2% |
| N#Cc1ccc2c(-c3ccnc(NC4CC4)n3)c(-c3ccc(F)cc3)nn2c1 | -0.07% |
| CNC(=O)c1ncccc1Nc1nc(Nc2cc3c(cc2OC)CCCN3C(=O)CN(C)C)nc2[nH]ccc12 | 3.77% |
| Nc1nccc(-c2c(-c3ccc(F)cc3)ncn2C2CCNCC2)n1 | -3.33% and -1.76% |
| c1cnn2ncc(-c3ccnc(NCCCN4CCOCC4)n3)c2c1 | 4.35% |
